An excerpt weighted towards active compounds, which were near 4.1% of everything screened.
hcDAF-12 act – activators of H. contortus DAF-12 nuclear receptor | HEK293 hcDAF-12 lit1-tk-luc reporter, luminescence; 0% DMSO, 100% Δ7-dafachronic acid | activation, % at 6.8 µM | 370,000 compounds, 1.4% hits | AID 652067;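 active = activation above the mean of all tested compounds plus 3 SD, cut at about 5.5% in these data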
ssDAF-12 act – S. stercoralis DAF-12 activation, primary screen; activation, % at 6.8 µM; HEK293 ssDAF-12/GRIP1 lit1-tk-luc reporter, luminescence; % of 3 µM dafachronic acid response; 370,000 compounds, 1% hits;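 active = activation above the mean over all tested compounds plus 3 SD, cut at about 0.9% in these data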
DAX1 inh-1 – inhibits human nuclear receptor DAX1; P51843; HEK293 Gal4-DAX1 luciferase reporter, luminescence; inhibition, % at 6.75 µM; 340,000 compounds, 0.99% hits; AID 504766;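 active = inhibition above the mean over all tested compounds plus 3 SD, cut at about 4.2% in these data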;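 note: inhibition shows as a rise in luminescence from relieved DAX1 repression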
Target sequence (P51843 207-470 limits assumed): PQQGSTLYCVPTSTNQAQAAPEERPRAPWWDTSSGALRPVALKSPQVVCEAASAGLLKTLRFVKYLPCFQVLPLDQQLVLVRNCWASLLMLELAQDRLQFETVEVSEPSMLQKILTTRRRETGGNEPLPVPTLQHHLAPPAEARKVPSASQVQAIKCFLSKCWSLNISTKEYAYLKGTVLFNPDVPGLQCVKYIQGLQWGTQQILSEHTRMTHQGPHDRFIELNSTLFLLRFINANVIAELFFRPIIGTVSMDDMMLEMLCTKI
hgDAF12 agonist – hgDAF-12 agonism, primary luciferase screen | HEK293 GAL4-hgDAF12 UAS-luciferase reporter, agonist luminescence; normalized to butyrate control | activation, % at 6.8 µM | 370,000 compounds, 1.8% hits;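 active = activation above a cutoff set at the mean of all screened compounds plus 3 SD, cut at about 10% in these data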
DAX1 inh-2 – inhibitors of DAX1 repression of SF-1 activated StAR promoter; 370,000 compounds, 1.1% hits; HEK293T StAR-luciferase reporter, SF-1/DAX-1 repression relief; inhibition, % at 6.8 µM; AID 652010;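 active = inhibition above the mean over all tested compounds plus 3 SD, cut at about 3.6% in these data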;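 note: higher inhibition means more luminescence from relief of DAX-1 repression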
Of the large screens only hits and unclear results are named; the others gave an inactive call.

COc1ccc(OCC(=O)Nc2nccs2)cc1	hcDAF-12 act 6.1
CCOc1ccc(CCNC(=O)c2cc(-c3ccccc3)c(N3CCOCC3)s2)cc1OC	none (no result: DAX1 inh-1)
CCN(CC)C(=N)/C(C#N)=N/Nc1ccc(C)cc1	DAX1 inh-1 7.1
C[C@H]1COc2cc(Br)ccc2S(=O)(=O)N1Cc1cn(CC2CCCCC2)nn1	none (no result: DAX1 inh-1)
Cc1nc2sc(C(N)=O)c(N)c2c(C)c1CC(=O)c1ccccc1	hgDAF12 agonist 12
Cc1cc(NCc2ccccc2)n2ncc(-c3ccccc3)c2n1	ssDAF-12 act 0.9, DAX1 inh-2 4.1
COc1ccc(-n2c(Cc3cc(=O)[nH]c(=O)[nH]3)nnc2SCC(=O)N2CCC(C)CC2)cc1	none
CCCCC(=O)Nc1cc(C(=O)NCCc2ccccc2)ccc1Cl	DAX1 inh-2 4.4
COc1ccccc1C(=O)N/N=C1/NC(=O)CC(C(=O)Nc2ccccc2)S1 (stereo unspecified)	none
O=C(Nc1cccc([N+](=O)[O-])c1)NC1CCCCN(Cc2ccc(Cl)cc2)C1=O (stereo unspecified)	none (no result: DAX1 inh-1)
CC(C)[C@@H](C)/C=C/[C@@H](C)[C@H]1CC[C@@H]2[C@]1(C)CCC1[C@]23C=C[C@]2(C[C@@H](O)CC[C@]12C)N(c1ncc(C(F)(F)F)cc1Cl)O3 (stereo partly specified)	none (no result: DAX1 inh-1)
Cc1ccc(-c2nn(-c3ccccc3)cc2/C=C2\SC(=S)N(CC(=O)O)C2=O)cc1	ssDAF-12 act 1.6
O=C(NC(=S)NNC(=O)c1ccccc1O)c1cccnc1	DAX1 inh-1 4.3
CN1CCN(/N=C/c2ccc(OCc3ccccc3)cc2)CC1	DAX1 inh-1 6.0
O=c1cc(C=NNc2ccccc2)[nH]c(=O)[nH]1	DAX1 inh-1 4.9
COc1cccc(-c2sc3ccc(OC)cc3c2-c2ccc(OCCN3CCOCC3)cc2)c1	none
COc1ccc(C(=O)CC(=O)C(=O)NCCc2cccc(C)c2)cc1	hcDAF-12 act 6.4
CC(=O)c1ccc(NC(=O)CCS(=O)(=O)c2ccc3c(c2)n(C)c(=O)c(=O)n3C)cc1	DAX1 inh-1 4.8 (no result: hcDAF-12 act, ssDAF-12 act, hgDAF12 agonist, DAX1 inh-2)
O=C(Nc1ccc2[nH]ncc2c1)c1ccc(F)cc1	none
CCC(C)(C)NC(=O)CN(Cc1cccs1)C(=O)CNS(=O)(=O)c1ccc(C)cc1	DAX1 inh-1 6.4
COc1cc(OC)cc(C(=O)Oc2ccc(/C=N/Nc3nc4ccccc4s3)cc2OC)c1	none
Cc1ccccc1CNC1CCC12CCC(c1ccccc1)CC2 (stereo unspecified)	none (no result: DAX1 inh-1, DAX1 inh-2)
Cc1ccccc1/C=N/NC(=O)CSc1nc2ccccc2o1	none
CCN(CC)C(=O)O[C@H]1CC[C@@]23CCCN2C(=O)CCC[C@H]3C1	none (no result: DAX1 inh-1, DAX1 inh-2)
Cc1cccc(C(=O)NC2CCN(S(=O)(=O)c3ccccc3F)CC2)c1	DAX1 inh-1 4.3
CCCn1c2c(c(O)c(C(=O)Nc3nc4ccccc4s3)c1=O)CCCC2	hcDAF-12 act 6.0
Cn1cccc([N+](=O)[O-])c1=O	none
CCC1=C(NCc2ccccc2)COC1=O	DAX1 inh-1 4.3
Cc1cc(OCC(=O)OCC(=O)NC2CCS(=O)(=O)C2)ccc1Cl (stereo unspecified)	hcDAF-12 act 5.9
COc1cccc(C2NC(=S)N(Cc3ccc(Br)cc3)C(C)=C2C(C)=O)c1 (stereo unspecified)	none (no result: DAX1 inh-1)
COc1cccc(C2c3c(ncn(-c4ccccc4)c3=N)Oc3ccc4ccccc4c32)c1OC (stereo unspecified)	none (no result: DAX1 inh-1, DAX1 inh-2)
Cc1cccc(C)c1NC(=O)C(c1ccccc1)N1CCN(C)CC1 (stereo unspecified)	DAX1 inh-2 4.4 (no result: DAX1 inh-1)
O=C(CCCN1C(=O)S/C(=C\C=C\c2ccccc2)C1=O)Nc1ccc(C(=O)O)cc1	none
Brc1ccc2nc(-c3ccco3)c(CC3CCCCC3)n2c1	ssDAF-12 act 1.3 (no result: DAX1 inh-1)
c1csc(-c2csc(-c3cccs3)n2)c1	none
CCOC(=O)N1CCN(C(=O)C[C@H]2C[C@@]3(C(=O)OC)C(=C[C@H](COCc4ccccc4)O[C@@H]3C)N(Cc3ccccc3)C2=O)CC1	none (no result: DAX1 inh-1)
CCOC(=O)c1ccc(NC(=O)c2nc[nH]c2C(=O)N2CCN(C(=O)OC(C)(C)C)CC2)cc1	none (no result: DAX1 inh-1)
COC(=O)c1ccc(COc2ccc(CNCc3ccc(Cl)cc3)cc2)cc1	hgDAF12 agonist 11.7
O=C(/C=C/c1ccc(Cl)cc1Cl)N1CCc2ccccc21	hgDAF12 agonist 13
Cc1ccc(NC(=O)Nc2cnccn2)cc1	DAX1 inh-2 4.3
Cc1csc2ncc(C(=O)Nc3ccccc3F)c(=O)n12	hcDAF-12 act 6.2
Cc1ccc(NC(=O)c2ccc(OC(=O)COc3ccc(Cl)cc3C)cc2)cc1	hcDAF-12 act 6.1, hgDAF12 agonist 13, DAX1 inh-2 3.9
COC(=O)[C@]12C[C@H](CC(=O)NCc3ccc(OC)c(OC)c3)C(=O)N(CCc3ccc(OC)c(OC)c3)C1=C[C@H](C1CCCC1)O[C@@H]2C	none (no result: DAX1 inh-1)
CCOC(=O)c1c(C)oc2c1c(C=NCc1ccccn1)c(O)c1ccccc12	none
COc1ccccc1CCn1cnc(-c2ccccc2F)c1CC(C)C	none (no result: DAX1 inh-1)
CCCCCc1cccc2[nH]cc(-c3ccccc3)c12	none (no result: DAX1 inh-1)
COC(=O)[C@]12C[C@H](CC(=O)NCc3ccc(OC)c(OC)c3)C(=O)N(Cc3ccccc3)C1=C[C@H](COCc1ccccc1)O[C@@H]2C	none (no result: DAX1 inh-1)
Cc1ccc(Nc2nc(N)nc(CSc3nccn3C)n2)cc1	ssDAF-12 act 0.9, hgDAF12 agonist 11
CC(=O)c1cccc(NC(=O)C2CCN(C(=O)c3ccc([N+](=O)[O-])cc3)CC2)c1	ssDAF-12 act 2.3
CC(=O)c1cccc(NC(=O)COc2ccccc2)c1	none
O=C(CCC1CCN(Cc2ccccc2Cl)CC1)NC1CC1	none
O=C(COC(=O)c1cc[n+]([O-])cc1)Nc1ccc(SC(F)F)cc1	ssDAF-12 act 1.2
O=C(NCc1ccc(Cl)cc1)OCCN1C(=O)CCC12CCC(c1ccccc1)CC2 (stereo unspecified)	none (no result: DAX1 inh-1)
COc1cccc(NC(=O)C(=O)NCCC2CCCCN2S(=O)(=O)c2cccs2)c1 (stereo unspecified)	DAX1 inh-2 4.1
CN1C(=O)OC2(C)CCc3ccccc3C12C (stereo unspecified)	none
CC(C)c1ccc(-c2nc3ccccc3s2)cc1	none
CCn1cc(C(=O)N2CC(C)CC(C)C2)c(=O)c2cc(S(=O)(=O)N(C)C)ccc21 (stereo unspecified)	none
Cc1cc(C)nc(-n2ncc3c2CCCC3=O)n1	DAX1 inh-1 5.4
O=C(NCC1COc2ccccc2O1)c1ccc(-n2cncn2)c([N+](=O)[O-])c1 (stereo unspecified)	none
O=C(Nc1ccc(Cl)cc1)Nc1ccccn1	hgDAF12 agonist 12.0
COc1ccc(Br)cc1S(=O)(=O)NCCN1CCOCC1	DAX1 inh-1 4.5
O=C(NC1CCCCN(Cc2cccc(Cl)c2)C1=O)c1ccc(F)c(F)c1 (stereo unspecified)	none (no result: DAX1 inh-1)
CCC1CCCCN1C(=O)CSc1nnc(-c2ccco2)o1 (stereo unspecified)	ssDAF-12 act 1.0
